Experimental data: PubChem BioAssay AID743365 (National Center for Advancing Translational Sciences (NCATS), 2014)

assay: qHTS profiling of inhibitors of Plasmodium falciparum (DD2) proliferation (acoustic dispense); settings: P. falciparum Dd2 in erythrocytes, SYBR Green DNA, 72 h; at 49.8 µM (top of the series) unless noted

Row | SMILES | parasite growth, lower = inhibition
1 | C[C@H]1c2cccc(O)c2C(O)=C2C(=O)[C@]3(O)C(O)=C(C(N)=O)C(=O)[C@@H](N(C)C)[C@@H]3[C@@H](O)[C@@H]21 | 1.85%
2 | C[C@H]1Cc2c([nH]c3cc(Cl)c(F)cc23)[C@@]2(N1)C(=O)Nc1ccc(Cl)cc12 | -0.794%
3 | CCn1nnc2c(N3CCOCC3)nc(-c3ccc(NC(=O)Nc4ccc(C(=O)N5CCN(C)CC5)cc4)cc3)nc21 | 2.15%
4 | O=C1C(=O)c2ccccc2C(O)=C1C1CCC(c2ccc(Cl)cc2)CC1 (configuration not stated) | 3.04%
5 | O=C1c2c(O)ccc(O)c2C(=O)c2c(NCCNCCO)ccc(NCCNCCO)c21 | -3.56%
6 | CN([C@@H](Cc1ccc(OS(=O)(=O)c2cccc3cnccc23)cc1)C(=O)N1CCN(c2ccccc2)CC1)S(=O)(=O)c1cccc2cnccc12 | 0.489%
7 | Cc1ccc([N+](=O)[O-])cc1S(=O)(=O)N(C)N=Cc1cnc2ccc(Br)cn12 | 6.06%
8 | NC1CCC(Nc2nc(Nc3ccc(C(=O)N4CCCCC4)cc3)c3ncn(-c4cccc(F)c4)c3n2)CC1 (configuration not stated) | -0.359%
9 | CC[C@@]1([C@@H]2O[C@@H]([C@H]3O[C@@](O)(CO)[C@H](C)C[C@H]3C)C[C@H]2C)CC[C@H]([C@]2(C)CC[C@]3(C[C@H](O)[C@@H](C)[C@@H]([C@@H](C)[C@@H](OC)[C@H](C)C(=O)O)O3)O2)O1 | -0.231% [at 23.2 µM]
10 | CC1(C)N=C(N)N=C(N)N1c1ccc(Cl)cc1 | 3.98%
11 | CCNC(=O)c1noc(-c2cc(C(C)C)c(O)cc2O)c1-c1ccc(CN2CCOCC2)cc1 | 112%
12 | Cc1nc2c(C#N)cccc2n1-c1ccc(C(=O)NC2CC2)s1 | 2.19%
13 | Cc1[nH]c2ccccc2c1CCNCc1ccc(C=CC(=O)NO)cc1 | -0.777%
14 | CC(C)C[C@H](NC(=O)[C@H](CCc1ccccc1)NC(=O)CN1CCOCC1)C(=O)N[C@@H](Cc1ccccc1)C(=O)N[C@@H](CC(C)C)C(=O)[C@@]1(C)CO1 | 0.838%
15 | COc1cc2nc(N3CCCN(C)CC3)nc(NC3CCN(Cc4ccccc4)CC3)c2cc1OC | -0.574%
16 | C=C[C@@H]1CN2CC[C@@H]1C[C@H]2[C@H](O)c1ccnc2ccc(OC)cc12 | 0.438%
17 | CCN(CC)CCNC(=O)c1c(C)[nH]c(C=C2C(=O)Nc3ccc(F)cc32)c1C | -0.534% [at 100 µM]
18 | CC[C@H]1OC(=O)[C@H](C)C(=O)[C@H](C)[C@@H](O[C@H]2O[C@H](C)C[C@H](N(C)C)[C@@H]2O)[C@](C)(OC)C[C@@H](C)C(=O)[C@H](C)[C@H]2N(CCCCn3cnc(-c4cccnc4)c3)C(=O)O[C@]12C | 4.52%
19 | C=CCNc1c(O)cc2c(O)c1C[C@@H](C)C[C@H](OC)[C@@H](O)[C@@H](C)C=C(C)[C@H](OC(N)=O)[C@@H](OC)C=CC=C(C)C(=O)N2 | -0.701%
20 | COc1cc2c(Oc3ccc(NC(=O)C4(C(=O)Nc5ccc(F)cc5)CC4)cc3F)ccnc2cc1OCCCN1CCOCC1 | 0.0003%
21 | CC(Sc1nc2ccccc2[nH]1)C(=O)NN=Cc1cc(Br)ccc1O (configuration not stated) | 99.5% [at 4.15 µM]
22 | CCCCN(CCCC)CC(O)c1cc(Cl)cc2c1-c1ccc(Cl)cc1C2=Cc1ccc(Cl)cc1 (configuration not stated) | -0.158%
23 | CCOC(=O)[C@H](CCc1ccccc1)N[C@H]1CS[C@H](c2cccs2)CN(CC(=O)O)C1=O | 61.3%
24 | Cn1c(=O)n(-c2ccc(C(C)(C)C#N)cc2)c2c3cc(-c4cnc5ccccc5c4)ccc3ncc21 | 1%
25 | COc1ncc(-c2ccc3nccc(-c4ccnnc4)c3c2)cc1NS(=O)(=O)c1ccc(F)cc1F | -0.286%
26 | COCCn1c2c([n+](Cc3cnccn3)c1C)C(=O)c1ccccc1C2=O | -0.378%
27 | CC[C@@]1(O)C[C@H](O[C@H]2C[C@H](N(C)C)[C@H](O[C@H]3C[C@H](O)[C@H](O[C@H]4CCC(=O)[C@H](C)O4)[C@H](C)O3)[C@H](C)O2)c2c(cc3c(c2O)C(=O)c2c(O)cccc2C3=O)[C@@H]1C(=O)OC | -1.21%
